According to PubChem BioAssay (NCI):
The panel holds about 83,000 compounds, 20% with a hit somewhere; the sample as a whole holds those more often.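 Each cell line was grown in a 96-well plate and treated with one concentration of compound for 48 hours. Values below 10 were considered active.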 Unmarked numbers belong to inactive results. Active and inactive are the calls of the source.

Each molecule was assayed on OVCAR-4 ovarian (assay: NCI-60 one-dose screen, 48 h (100 = growth as untreated, 0 = no growth, -100 = all killed)). Conditions: 10 µM unless noted.

SMILES	growth
COc1ccc(C/C(C)=C(\c2ccc(Cl)cc2)c2ccc(OCCN3CCCCC3)cc2)cc1	102%
Cc1ccc(C(=O)c2ccc(CC(=O)N/N=C/c3ccccc3O)n2C)cc1	60.2%
CCO/C=N/C1=C(C#N)C(c2ccc(Cl)cc2)c2sc3c(F)cccc3c2O1 (stereo unspecified)	77.6%
CCCCNC(=O)Oc1ccc(/C(=C(/C)Cc2ccc(OC)cc2)c2ccc(OCCN(CC)CC)cc2)cc1	80.3%
COc1cc2oc(-c3cccc(NC(=O)c4ccccc4)c3)cc(=O)c2c(OC)c1OC	81.7%

What follows are molecules tested on SK-OV-3 ovarian in the same assay as above. Conditions: 10 µM unless noted.

SMILES	growth
CN1C(=O)/C(=C\c2nc([P+](c3ccccc3)(c3ccccc3)c3ccccc3)c(N3CCOCC3)o2)SC1=S	108%
COc1ccc2c(c1)c(-c1nc(-c3c[nH]c4ccncc34)cs1)cn2C	106%
COc1ccc(C(=O)c2cc3c(N)c(C(=O)Nc4ccc(C)cc4)sc3nc2C)cc1	35.3%
COc1cc2nc3cc([N+](=O)[O-])ccc3c(NCCNCC(C)O)c2cc1OC (stereo unspecified)	20.8%
Cc1sc2nc(NCCc3c[nH]c4ccc(Cl)cc34)[nH]c(=O)c2c1C	60.6%
CC/C(=C(/c1ccc(Cl)cc1)c1ccc(OCCN(C)C)cc1)c1ccc(Cl)cc1	90%
CNC(=O)c1[nH]cc(-c2ccc(OC)cc2)c1-c1cc(OC)c2c(c1OC)OCO2	99.9%
C=CCc1c(O)c(C(=O)/C=C/c2ccccc2)c(OC)c2ccoc12	74.4%
COc1ccc(-c2cc(-c3ccc(Cl)cc3)c(C#N)c(=O)n2Cc2ccc(C(=O)Nc3ccccc3N)cc2)cc1	92.6%
COc1ccc(/C=C/C(=O)c2cccc(OCCCCOc3cccc(C(=O)/C=C/c4ccc(OC)c(OC)c4)c3)c2)cc1OC	89.6%
CCOC(=O)c1ccc(NC(=O)c2nc(-c3cc(OC)c(OC)c(OC)c3)n(-c3ccc(Cl)cc3)n2)cc1	94.3%
Cc1ccc(CNc2ccc3nc(CCC4CCCCC4)[nH]c3c2)cc1	60.3%
CC(=O)c1c(C)nc(SCC(=O)Nc2cccc(O)c2)n1-c1ccc(Cl)cc1	104%
Cc1ccc2c(c1)=C/C(=C\c1cc(-c3ccccc3)oc1O)C(=O)N=2	111%
O=C(CSc1nnc(-c2cnccn2)n1-c1ccccc1)c1ccc(Cl)cc1	108%
CCC(=C(c1ccc(OCCN2CCCCC2)cc1)c1ccc(OCCN2CCCCC2)cc1)c1ccc(Cl)cc1	-85.7% (active)

SMILES	growth
O=C(Nc1ccc(Oc2cccc(Cl)c2)c(Cl)c1)c1cnccn1	83.3%
CCCNc1nc2ccccc2c2c1S(=O)(=O)c1ccc(Cl)cc1C2=O	32.2%
C=CCOC(=O)Nc1cccn([C@H](Cc2ccccc2)C(=O)NCCC(C)C)c1=O	103%
N#Cc1c(-c2ccc(Cl)cc2)nc(NN2C(=O)c3ccccc3C2=O)nc1N1CCOCC1	106%
N#Cc1nc(-c2ccc(F)cc2)oc1S(=O)(=O)N1CCCCC1	104%
COc1ccc2cc1Oc1ccc(cc1)C[C@H]1c3c(cc4c(c3Oc3cc5c(cc3OC)CCN(C)[C@@H]5C2)OCO4)CCN1C	110%
C=C1C(=O)O[C@H]2[C@H]1CC/C(COC(=O)/C=C\C(=O)NCc1ccc(Cn3c(=O)sn(CCI)c3=O)cc1)=C\CC[C@@]1(C)O[C@@H]21	133%
CCOC(=O)c1c(NC(=O)c2ccc(Cl)cc2)sc2c(CN(C)C)c(O)ccc12	81.6%
CSc1nc(N)c(NS(=O)(=O)c2ccc(C(C)=O)cc2)c(=O)[nH]1	117%
COc1cc2c(c(OC)c1OC)CCC(c1cccc(C(=O)Nc3cccc(Cl)c3)c1)O2 (stereo unspecified)	64.9%
Cc1nc2sc(C(=O)Nc3cccc4ccccc34)c(N)c2cc1C(O)c1ccccc1 (stereo unspecified)	8.83% (active)
COc1ccc(C(=O)N2c3ccccc3Sc3ccccc32)c(OC)c1	36.9%
Cc1nc2sc(C(=O)Nc3ccc(Br)cc3)c(N)c2cc1C(O)c1ccccc1 (stereo unspecified)	78.3%
CNc1nnc2n(-c3ccccc3)c(=O)c3cnn(-c4ccccc4)c3n12	68.4%
[O-]/[N+](=C\c1ccc(-n2cc(Cc3ccccc3Cc3cn(-c4ccc(/C=[N+](/[O-])c5ccccc5)cc4)nn3)nn2)cc1)c1ccccc1	106%
